What was measured:
Experiment in all cases: DAPPL (digital affinity profiling via proximity ligation, sequencing); 10 mM Tris-HCl pH 7.5, 50 mM NaCl, 1 mM DTT, 4% glycerol, room temperature, 30 min; GST-TFs on glutathione beads, 16-mer random dsDNA library, 0.1% formaldehyde crosslink after washing; high values mean tight binding
Conditions in all cases: protein: recombinant; tags: N-terminal GST; dsDNA, one strand shown
[1] = target: T1, ELK1 (Homo sapiens, UniProt P19419 1-428)
T1 sequence: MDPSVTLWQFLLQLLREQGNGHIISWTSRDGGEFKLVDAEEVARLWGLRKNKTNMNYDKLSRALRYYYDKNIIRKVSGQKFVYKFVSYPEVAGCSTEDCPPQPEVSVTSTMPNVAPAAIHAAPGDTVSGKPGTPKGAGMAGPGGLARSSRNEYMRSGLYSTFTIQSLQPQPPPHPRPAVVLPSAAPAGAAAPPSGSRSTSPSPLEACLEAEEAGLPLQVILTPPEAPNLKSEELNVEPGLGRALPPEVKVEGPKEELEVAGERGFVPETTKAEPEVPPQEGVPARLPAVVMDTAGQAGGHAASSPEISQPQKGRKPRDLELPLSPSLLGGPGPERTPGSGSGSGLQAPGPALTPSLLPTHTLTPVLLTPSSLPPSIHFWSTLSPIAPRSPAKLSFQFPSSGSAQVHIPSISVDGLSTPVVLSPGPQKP
Procedure, shortened: (§1)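 Sequencing on an Illumina NextSeq500 followed washing, crosslinking with 0.1% formaldehyde, proximity ligation (BsaI/T4 ligase, 1 h, 37 °C) and PCR amplification of pools that had been incubated for 30 min at room temperature with 200 nmole of a random double-stranded 16-mer DNA library in Tris/NaCl/DTT/glycerol buffer. Each pool held DNA-barcoded human transcription factors, expressed in yeast as GST fusions and captured on glutathione beads, plus a tag-only sample. Binding signal is a hexamer's read frequency for a factor divided by its frequency in the tag-only sample.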

[2] = target: T2, ERG (Homo sapiens, UniProt P11308 1-479)
T2 sequence: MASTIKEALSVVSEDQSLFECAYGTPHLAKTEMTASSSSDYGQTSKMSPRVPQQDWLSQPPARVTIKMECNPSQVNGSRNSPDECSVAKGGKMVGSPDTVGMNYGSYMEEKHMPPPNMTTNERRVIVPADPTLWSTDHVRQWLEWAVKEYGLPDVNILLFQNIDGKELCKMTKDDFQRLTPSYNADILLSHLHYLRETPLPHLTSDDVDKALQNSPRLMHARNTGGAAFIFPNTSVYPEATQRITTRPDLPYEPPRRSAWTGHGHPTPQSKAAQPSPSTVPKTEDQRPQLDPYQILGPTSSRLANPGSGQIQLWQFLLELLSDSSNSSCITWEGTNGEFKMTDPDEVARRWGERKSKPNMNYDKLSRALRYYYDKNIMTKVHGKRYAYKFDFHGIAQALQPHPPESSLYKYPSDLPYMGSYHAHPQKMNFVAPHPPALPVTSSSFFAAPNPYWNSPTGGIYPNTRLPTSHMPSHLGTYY
Procedure, shortened: as §1

[3] = target: T3, EHF (Homo sapiens, UniProt Q9NZC4 1-300)
T3 sequence: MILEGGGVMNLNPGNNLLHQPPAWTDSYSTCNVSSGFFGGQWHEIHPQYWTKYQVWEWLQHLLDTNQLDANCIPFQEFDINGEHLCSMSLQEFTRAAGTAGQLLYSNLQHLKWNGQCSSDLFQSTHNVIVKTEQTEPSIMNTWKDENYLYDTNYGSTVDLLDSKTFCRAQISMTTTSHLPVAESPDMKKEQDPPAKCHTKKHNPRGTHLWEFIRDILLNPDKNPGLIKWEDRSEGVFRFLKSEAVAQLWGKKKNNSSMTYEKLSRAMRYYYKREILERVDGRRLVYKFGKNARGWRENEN
Procedure, shortened: as §1

[4] = target: SPIB (Homo sapiens, UniProt Q01892 1-262)
Procedure, shortened: as §1

[5] = target: T4, FEV (Homo sapiens, UniProt Q99581 1-238)
T4 sequence: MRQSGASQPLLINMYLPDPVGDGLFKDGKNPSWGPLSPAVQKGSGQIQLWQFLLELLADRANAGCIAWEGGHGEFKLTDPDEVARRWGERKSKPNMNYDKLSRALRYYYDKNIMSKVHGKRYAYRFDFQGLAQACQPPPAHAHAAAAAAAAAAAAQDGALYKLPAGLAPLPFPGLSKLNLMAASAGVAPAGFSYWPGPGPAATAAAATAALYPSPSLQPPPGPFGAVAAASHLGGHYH
Procedure, shortened: as §1

[6] = target: ELF4 (Homo sapiens, UniProt Q99607 1-663)
Procedure, shortened: as §1

[7] = target: T5, ELK4 (Homo sapiens, UniProt P28324-2 1-405)
T5 sequence: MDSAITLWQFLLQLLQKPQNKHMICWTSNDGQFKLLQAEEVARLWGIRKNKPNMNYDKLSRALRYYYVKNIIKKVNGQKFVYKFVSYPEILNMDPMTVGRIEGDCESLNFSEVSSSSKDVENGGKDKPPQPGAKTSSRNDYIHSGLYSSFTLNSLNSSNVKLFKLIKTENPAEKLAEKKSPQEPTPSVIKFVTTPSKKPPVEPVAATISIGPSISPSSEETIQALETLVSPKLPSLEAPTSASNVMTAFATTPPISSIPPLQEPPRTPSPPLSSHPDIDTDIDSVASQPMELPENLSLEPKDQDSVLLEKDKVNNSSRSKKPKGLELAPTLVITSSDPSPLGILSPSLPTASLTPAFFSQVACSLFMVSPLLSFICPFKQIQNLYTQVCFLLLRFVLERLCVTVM
Procedure, shortened: as §1

[8] = target: T6, ETV2 (Homo sapiens, UniProt O00321 1-342)
T6 sequence: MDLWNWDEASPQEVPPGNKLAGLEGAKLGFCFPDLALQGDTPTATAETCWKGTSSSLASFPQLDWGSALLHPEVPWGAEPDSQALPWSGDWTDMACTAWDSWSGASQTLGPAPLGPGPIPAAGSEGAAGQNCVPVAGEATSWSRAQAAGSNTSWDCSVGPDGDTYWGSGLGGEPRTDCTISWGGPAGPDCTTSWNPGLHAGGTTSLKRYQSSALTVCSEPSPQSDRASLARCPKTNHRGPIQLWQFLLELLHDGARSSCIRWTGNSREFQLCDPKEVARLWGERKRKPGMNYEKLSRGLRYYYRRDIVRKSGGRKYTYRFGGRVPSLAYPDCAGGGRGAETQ
Procedure, shortened: as §1

[9] = target: ETV1 (Homo sapiens, UniProt P50549 1-477)
Procedure, shortened: as §1

[10] = target: T7, ERF (Homo sapiens, UniProt P50548 1-548)
T7 sequence: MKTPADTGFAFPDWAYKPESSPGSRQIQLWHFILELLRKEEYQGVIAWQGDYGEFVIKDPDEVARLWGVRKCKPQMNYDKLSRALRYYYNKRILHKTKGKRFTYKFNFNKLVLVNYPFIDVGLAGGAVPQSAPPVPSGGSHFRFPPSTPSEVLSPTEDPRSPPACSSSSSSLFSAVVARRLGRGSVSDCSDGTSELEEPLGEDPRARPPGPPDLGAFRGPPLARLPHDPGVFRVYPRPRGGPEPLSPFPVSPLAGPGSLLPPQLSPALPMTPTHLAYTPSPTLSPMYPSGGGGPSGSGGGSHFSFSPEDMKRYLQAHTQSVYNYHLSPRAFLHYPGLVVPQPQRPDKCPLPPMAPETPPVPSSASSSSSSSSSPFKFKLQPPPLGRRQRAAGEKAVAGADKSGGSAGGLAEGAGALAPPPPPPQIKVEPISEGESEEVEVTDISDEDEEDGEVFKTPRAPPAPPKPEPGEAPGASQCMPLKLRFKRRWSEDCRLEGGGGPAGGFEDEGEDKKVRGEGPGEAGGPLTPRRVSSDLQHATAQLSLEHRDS
Procedure, shortened: as §1

[11] = target: T8, ETV3L (Homo sapiens, UniProt Q6ZN32 1-361)
T8 sequence: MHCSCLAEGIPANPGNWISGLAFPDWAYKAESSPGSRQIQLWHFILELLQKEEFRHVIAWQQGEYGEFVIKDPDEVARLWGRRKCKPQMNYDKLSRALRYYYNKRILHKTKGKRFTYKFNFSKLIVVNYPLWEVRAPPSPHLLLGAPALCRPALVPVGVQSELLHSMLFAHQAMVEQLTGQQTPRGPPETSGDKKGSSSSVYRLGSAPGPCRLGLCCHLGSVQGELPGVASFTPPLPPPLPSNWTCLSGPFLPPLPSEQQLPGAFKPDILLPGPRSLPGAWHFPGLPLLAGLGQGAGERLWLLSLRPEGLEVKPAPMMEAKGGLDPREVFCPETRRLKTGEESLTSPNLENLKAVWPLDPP
Procedure, shortened: as §1

[12] = target: T9, ETS2 (Homo sapiens, UniProt P15036 1-469)
T9 sequence: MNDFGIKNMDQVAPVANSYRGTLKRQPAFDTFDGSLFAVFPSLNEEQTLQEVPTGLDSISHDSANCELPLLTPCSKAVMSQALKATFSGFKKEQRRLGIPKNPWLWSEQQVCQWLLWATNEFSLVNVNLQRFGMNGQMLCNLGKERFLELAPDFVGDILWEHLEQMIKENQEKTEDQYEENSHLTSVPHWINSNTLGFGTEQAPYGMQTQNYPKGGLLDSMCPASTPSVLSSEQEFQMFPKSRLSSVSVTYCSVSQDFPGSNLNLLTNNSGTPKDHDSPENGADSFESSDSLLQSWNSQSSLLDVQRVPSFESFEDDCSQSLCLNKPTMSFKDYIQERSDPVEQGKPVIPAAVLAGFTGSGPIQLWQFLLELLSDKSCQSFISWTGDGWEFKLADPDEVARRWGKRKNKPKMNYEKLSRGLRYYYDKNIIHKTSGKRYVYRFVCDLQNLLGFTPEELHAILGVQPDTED
Procedure, shortened: as §1

[13] = target: T10, SPDEF (Homo sapiens, UniProt O95238 1-335)
T10 sequence: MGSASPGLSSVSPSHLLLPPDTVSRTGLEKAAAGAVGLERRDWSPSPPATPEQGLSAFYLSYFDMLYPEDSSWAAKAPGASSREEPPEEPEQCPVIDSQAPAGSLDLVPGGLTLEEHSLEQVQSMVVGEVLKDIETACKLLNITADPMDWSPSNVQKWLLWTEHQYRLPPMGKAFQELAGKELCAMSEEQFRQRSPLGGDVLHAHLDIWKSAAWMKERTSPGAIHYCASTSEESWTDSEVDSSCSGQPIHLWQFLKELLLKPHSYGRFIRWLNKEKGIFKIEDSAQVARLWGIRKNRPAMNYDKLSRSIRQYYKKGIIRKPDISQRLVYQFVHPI
Procedure, shortened: as §1

[14] = target: T11, ETV7 (Homo sapiens, UniProt Q9Y603 1-341)
T11 sequence: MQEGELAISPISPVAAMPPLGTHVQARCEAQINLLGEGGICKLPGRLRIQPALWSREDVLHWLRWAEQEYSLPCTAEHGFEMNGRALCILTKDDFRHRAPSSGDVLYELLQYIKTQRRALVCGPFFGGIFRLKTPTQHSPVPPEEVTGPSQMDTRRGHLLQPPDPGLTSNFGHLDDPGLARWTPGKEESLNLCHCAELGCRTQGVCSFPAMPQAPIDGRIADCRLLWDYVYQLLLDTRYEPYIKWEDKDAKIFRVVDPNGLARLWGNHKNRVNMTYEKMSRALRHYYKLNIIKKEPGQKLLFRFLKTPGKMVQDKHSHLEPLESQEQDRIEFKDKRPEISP
Procedure, shortened: as §1

[15] = target: T12, ETV3 (Homo sapiens, UniProt P41162-2 1-143)
T12 sequence: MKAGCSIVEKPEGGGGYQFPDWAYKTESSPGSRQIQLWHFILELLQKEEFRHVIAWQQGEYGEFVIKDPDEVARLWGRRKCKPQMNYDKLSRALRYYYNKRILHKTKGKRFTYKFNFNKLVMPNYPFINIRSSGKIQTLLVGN
Procedure, shortened: as §1

[16] = target: T13, ELK3 (Homo sapiens, UniProt P41970 1-407)
T13 sequence: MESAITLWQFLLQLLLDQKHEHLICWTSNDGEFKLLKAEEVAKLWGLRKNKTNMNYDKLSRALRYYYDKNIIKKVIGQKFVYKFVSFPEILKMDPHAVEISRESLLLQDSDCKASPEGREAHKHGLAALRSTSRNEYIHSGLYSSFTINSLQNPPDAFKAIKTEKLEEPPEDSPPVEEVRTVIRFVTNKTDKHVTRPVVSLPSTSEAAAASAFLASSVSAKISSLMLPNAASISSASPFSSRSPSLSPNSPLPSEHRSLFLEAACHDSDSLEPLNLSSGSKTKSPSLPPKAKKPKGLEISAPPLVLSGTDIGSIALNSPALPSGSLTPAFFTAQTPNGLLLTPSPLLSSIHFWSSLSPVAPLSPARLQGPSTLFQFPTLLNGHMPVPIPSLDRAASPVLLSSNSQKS
Procedure, shortened: as §1

[17] = target: CRX (Homo sapiens, UniProt O43186 1-299)
Procedure, shortened: as §1

[18] = target: ELF1 (Homo sapiens, UniProt P32519 1-619)
Procedure, shortened: as §1

Sequence of SPIB (Q01892 whole entry): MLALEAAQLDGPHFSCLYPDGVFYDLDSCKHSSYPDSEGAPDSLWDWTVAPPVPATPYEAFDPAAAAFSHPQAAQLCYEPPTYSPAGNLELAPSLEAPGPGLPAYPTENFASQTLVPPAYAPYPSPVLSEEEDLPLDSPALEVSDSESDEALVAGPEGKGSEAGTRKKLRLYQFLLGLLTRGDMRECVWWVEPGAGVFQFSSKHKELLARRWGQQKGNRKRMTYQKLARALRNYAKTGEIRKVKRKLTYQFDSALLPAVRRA
Sequence of ETV1 (P50549 whole entry): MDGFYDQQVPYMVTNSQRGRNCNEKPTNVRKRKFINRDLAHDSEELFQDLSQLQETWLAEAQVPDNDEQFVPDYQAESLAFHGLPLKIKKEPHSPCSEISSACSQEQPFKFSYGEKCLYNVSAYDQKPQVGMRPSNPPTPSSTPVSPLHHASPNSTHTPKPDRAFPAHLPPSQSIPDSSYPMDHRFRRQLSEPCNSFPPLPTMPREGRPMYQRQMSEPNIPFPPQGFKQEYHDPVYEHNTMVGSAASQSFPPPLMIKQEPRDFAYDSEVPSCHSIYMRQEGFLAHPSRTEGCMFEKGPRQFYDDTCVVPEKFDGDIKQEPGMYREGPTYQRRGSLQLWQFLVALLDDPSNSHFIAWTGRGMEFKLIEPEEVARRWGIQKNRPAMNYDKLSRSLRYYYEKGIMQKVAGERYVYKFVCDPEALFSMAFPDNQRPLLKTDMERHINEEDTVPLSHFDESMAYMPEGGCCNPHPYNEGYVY
Sequence of ELF1 (P32519 whole entry): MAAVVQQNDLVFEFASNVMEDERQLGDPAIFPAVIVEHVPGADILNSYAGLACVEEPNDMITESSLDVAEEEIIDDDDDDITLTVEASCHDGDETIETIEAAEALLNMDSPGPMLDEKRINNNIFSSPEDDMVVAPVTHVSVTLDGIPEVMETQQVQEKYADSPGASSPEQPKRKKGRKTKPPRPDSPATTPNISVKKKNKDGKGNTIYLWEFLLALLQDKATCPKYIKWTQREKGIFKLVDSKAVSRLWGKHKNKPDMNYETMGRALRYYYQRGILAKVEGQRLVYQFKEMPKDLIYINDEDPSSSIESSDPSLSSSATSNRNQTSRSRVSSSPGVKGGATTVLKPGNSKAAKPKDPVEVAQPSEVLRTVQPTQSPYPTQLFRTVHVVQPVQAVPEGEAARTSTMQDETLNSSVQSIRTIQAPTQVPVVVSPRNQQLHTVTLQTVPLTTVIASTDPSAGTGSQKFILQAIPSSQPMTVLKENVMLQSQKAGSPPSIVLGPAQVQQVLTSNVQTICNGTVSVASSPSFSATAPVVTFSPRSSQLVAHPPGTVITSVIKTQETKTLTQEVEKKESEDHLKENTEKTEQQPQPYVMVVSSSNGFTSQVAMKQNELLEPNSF
Sequence of CRX (O43186 whole entry): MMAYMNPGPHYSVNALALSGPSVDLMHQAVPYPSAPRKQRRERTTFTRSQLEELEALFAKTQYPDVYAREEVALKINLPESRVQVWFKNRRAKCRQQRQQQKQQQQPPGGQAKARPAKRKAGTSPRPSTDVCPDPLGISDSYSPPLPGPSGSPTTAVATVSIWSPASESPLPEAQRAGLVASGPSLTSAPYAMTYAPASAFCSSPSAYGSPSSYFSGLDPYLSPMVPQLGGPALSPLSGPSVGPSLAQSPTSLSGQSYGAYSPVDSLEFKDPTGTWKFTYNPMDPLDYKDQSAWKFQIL
Sequence of ELF4 (Q99607 whole entry): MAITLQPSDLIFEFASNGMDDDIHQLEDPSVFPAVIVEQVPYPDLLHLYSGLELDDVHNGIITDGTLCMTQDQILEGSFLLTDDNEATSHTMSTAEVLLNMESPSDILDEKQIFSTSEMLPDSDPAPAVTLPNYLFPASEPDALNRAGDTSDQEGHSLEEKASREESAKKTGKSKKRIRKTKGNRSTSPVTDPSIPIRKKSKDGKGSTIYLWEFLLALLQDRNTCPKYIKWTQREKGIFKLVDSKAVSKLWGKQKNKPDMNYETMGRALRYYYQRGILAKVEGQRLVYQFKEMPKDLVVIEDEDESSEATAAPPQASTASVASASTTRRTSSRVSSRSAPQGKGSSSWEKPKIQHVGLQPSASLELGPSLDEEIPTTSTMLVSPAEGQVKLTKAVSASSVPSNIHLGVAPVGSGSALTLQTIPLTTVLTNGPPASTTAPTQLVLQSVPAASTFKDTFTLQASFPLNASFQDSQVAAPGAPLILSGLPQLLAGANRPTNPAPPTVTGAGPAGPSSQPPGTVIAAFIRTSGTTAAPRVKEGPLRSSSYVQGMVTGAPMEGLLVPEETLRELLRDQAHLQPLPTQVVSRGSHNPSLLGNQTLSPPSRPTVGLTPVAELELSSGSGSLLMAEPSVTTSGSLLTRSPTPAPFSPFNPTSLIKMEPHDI

ACACCG
binding signal [1]: 1.05 fold enrichment (6-mer frequency, TF over GST control)
binding signal [2]: 1.13 fold enrichment (6-mer frequency, TF over GST control)
binding signal [3]: 1.03 fold enrichment (6-mer frequency, TF over GST control)
binding signal [4]: 1.06 fold enrichment (6-mer frequency, TF over GST control)
binding signal [5]: 1.26 fold enrichment (6-mer frequency, TF over GST control)
binding signal [6]: 1.11 fold enrichment (6-mer frequency, TF over GST control)
binding signal [7]: 1.03 fold enrichment (6-mer frequency, TF over GST control)
binding signal [8]: 1.03 fold enrichment (6-mer frequency, TF over GST control)
binding signal [9]: 1.09 fold enrichment (6-mer frequency, TF over GST control)
binding signal [10]: 1 fold enrichment (6-mer frequency, TF over GST control)
binding signal [11]: 1.04 fold enrichment (6-mer frequency, TF over GST control)
binding signal [12]: 1.07 fold enrichment (6-mer frequency, TF over GST control)
binding signal [13]: 1.09 fold enrichment (6-mer frequency, TF over GST control)
binding signal [14]: 1.01 fold enrichment (6-mer frequency, TF over GST control)
binding signal [15]: 1.03 fold enrichment (6-mer frequency, TF over GST control)

GCGTTA
binding signal [16]: 1.09 fold enrichment (6-mer frequency, TF over GST control)
binding signal [7]: 1.02 fold enrichment (6-mer frequency, TF over GST control)
binding signal [17]: 1.06 fold enrichment (6-mer frequency, TF over GST control)
binding signal [11]: 1.04 fold enrichment (6-mer frequency, TF over GST control)

ACACAG
binding signal [18]: 1.05 fold enrichment (6-mer frequency, TF over GST control)
binding signal [7]: 1.12 fold enrichment (6-mer frequency, TF over GST control)
binding signal [10]: 1.04 fold enrichment (6-mer frequency, TF over GST control)
binding signal [11]: 1.05 fold enrichment (6-mer frequency, TF over GST control)
binding signal [14]: 1.13 fold enrichment (6-mer frequency, TF over GST control)
